Details in all cases: concentration: 1 μM, replicates: in singlicate; n = 1
The subject of experiment [1] is HIPK3.
In experiment [2] the test system is HIPK4.
Experiment [3] deals with HPK1.
Experiment [4] has as its system HUNK.
Experiment [5] has as its system ICK.
Experiment [6] deals with IGF1R.
Experiment [7] has as its system T1, IKK-alpha.
T1 construct: gene CHUK

Experiment [8] deals with T2, IKK-beta.
T2 construct: gene IKBKB

Experiment [9] relates to T3, IKK-epsilon.
T3 construct: gene IKBKE

The test system of experiment [10] is INSRR.
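Note: KINOMEscan kinase panel screen.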

Take `O=C1NC(=O)C(c2ccccc2)=C1Nc1cccc(O)c1` [SB-390534]: the “%Inh” value in [1] is on record as 8%; in [2], 2%; in [3], 9%; in experiment [4], 29%; in experiment [5], 10%; in [6], 0%. Moreover, the “%Inh” value in [7] was determined as 0%; in experiment [8], 0%; in experiment [9], 0%; in experiment [10] it was 15%.

Take `CN1C(=O)C(Nc2cc(Cl)c(O)c(Cl)c2)=C(c2ccc(Cl)cc2)C1=O` [SB-404321]: the “%Inh” value amounted to 0% in [1]; 0% in [2]; 12% in experiment [3]; 0% in experiment [4]; 6% in experiment [5]; 0% in experiment [6]. For the same compound, the “%Inh” value in experiment [7], in [8], in experiment [9] and in experiment [10] was 0% in each case.

In the case of `Cc1ccccc1COc1cc(-n2cnc3cc(Cl)ccc32)sc1C(N)=O` [GW813349], the “%Inh” value in [1] amounted to 12%; in [2] it was 21%; in experiment [3] it was 62%; in experiment [4], 18%; in experiment [5] it was 0%; in experiment [6], 9%. Also, the “%Inh” value in experiment [7] is on record as 0%; in [8], 0%; in [9] it was 62%; in experiment [10], 23%.

In the case of `OCCCNc1nccc(-c2c(-c3cccc(C(F)(F)F)c3)nn3cc(C(F)(F)F)ccc23)n1` [GW630813], the “%Inh” value was 0% in [1]; 0% in experiment [2]; 27% in experiment [3]; 9% in experiment [4]; 0% in [5]; 8% in experiment [6]. The “%Inh” value in experiment [7] is given as 0%; in experiment [8], 0%; in experiment [9], 14%; in experiment [10], 0%.

In the case of `COc1ccc(-c2cc3c(C)nc(N)nc3n([C@H]3CC[C@H](OCCO)CC3)c2=O)cn1`, the “%Inh” value in experiment [1] was determined as 5%; in experiment [2], 0%; in [3] it was 0%; in experiment [4], 0%; in experiment [5] it was 0%; in experiment [6], 0%. The “%Inh” value in experiment [7], in experiment [8], in [9] and in experiment [10] was 0% in each case.

In the case of `O=C(NCc1cccs1)c1cc(C(=O)c2c(Cl)cccc2Cl)c[nH]1` [GW823670], the “%Inh” value in experiment [1] amounted to 0%; in [2] it was 0%; in experiment [3] it was 37%; in experiment [4] it was 31%; in [5], 0%; in experiment [6], 1%. Also, the “%Inh” value in [7] was 0%; in experiment [8], 0%; in experiment [9], 3%; in experiment [10], 0%.

As for `CCC(=O)c1c(-c2ccccc2)c2cc(Cl)ccc2c(=O)n1Cc1ccc(C(=O)O)cc1`, the “%Inh” value in experiment [1], in experiment [2], in experiment [3], in experiment [4], in [5] and in experiment [6] was 0% throughout. Also, the “%Inh” value in [7], in experiment [8], in experiment [9] and in experiment [10] was 0% in each case.

Take `CCC(=O)c1c(-c2ccccc2)c2cc(Cl)ccc2c(=O)n1Cc1cc(S(C)(=O)=O)n(CC(F)F)n1`: the “%Inh” value amounted to 0% in [1]; 0% in experiment [2]; 0% in experiment [3]; 3% in experiment [4]; 0% in [5]; 10% in experiment [6]. In addition, the “%Inh” value in [7], in [8], in [9] and in experiment [10] was 0% throughout.

For `Fc1cccc(CSc2nnc(-c3ccc4c(c3)CCO4)o2)c1`, the “%Inh” value in [1] was 6%; in [2], 0%; in experiment [3] it was 0%; in experiment [4] it was 0%; in experiment [5] it was 0%; in [6], 13%. Also, the “%Inh” value is 14% in experiment [7], 10% in experiment [8], 20% in [9] and 0% in experiment [10].

Take `CCS(=O)(=O)c1ccc(OC)c(Nc2ncc(-c3ccc(F)cc3)o2)c1.Cl` [GW591947]: the “%Inh” value in [1] is 37%; in [2], 0%; in [3], 17%; in experiment [4], 22%; in experiment [5], 0%; in experiment [6], 20%. Besides, the “%Inh” value is recorded as 0% in experiment [7], 1% in experiment [8], 0% in experiment [9] and 0% in experiment [10].

In the case of `Cc1c(Cn2c(C)nn3c(=O)cc(N4CCO[C@H](C)C4)nc23)cccc1C(F)(F)F` [GSK2373690], the “%Inh” value in [1] stood at 30%; in experiment [2], 0%; in experiment [3], 24%; in [4], 4%; in [5], 1%; in experiment [6], 41%. Besides, the “%Inh” value is given as 0% in [7], 3% in [8], 0% in experiment [9] and 14% in experiment [10].

For the compound `Cl.c1ccc(Cn2cnc3cc(Nc4ncnc5ccccc45)ccc32)cc1` [GW272142], the “%Inh” value in experiment [1] turned out to be 8%; in [2], 0%; in experiment [3], 36%; in experiment [4], 5%; in experiment [5] it was 0%; in experiment [6], 34%. Also, the “%Inh” value in experiment [7] was determined as 0%; in experiment [8], 12%; in experiment [9] it was 17%; in experiment [10], 36%.

Consider `CCS(=O)c1ccc(-c2coc3ccc(-c4nnc(C)o4)cc23)cc1` (centres unmarked), for which the “%Inh” value is listed as 21% in experiment [1]; 0% in [2]; 11% in [3]; 0% in experiment [4]; 10% in experiment [5]; 0% in [6]. Further, the “%Inh” value in experiment [7] was 10%; in [8], 6%; in [9], 0%; in [10] it was 0%.

On to `CC(C)(C)c1ccc(C(=O)Nc2cn3cc(-c4ccccc4)ccc3n2)cc1`, for which the “%Inh” value is recorded as 20% in [1]; 0% in experiment [2]; 0% in experiment [3]; 9% in experiment [4]; 0% in [5]; 0% in experiment [6]. Also, the “%Inh” value in experiment [7] was determined as 5%; in [8], 6%; in experiment [9] it was 0%; in experiment [10] it was 0%.

As to `COC(=O)c1c(-c2ccccc2)c2cc(Br)ccc2c(=O)n1Cc1ccc(S(C)(=O)=O)cc1`, the “%Inh” value in experiment [1] is 10%; in experiment [2], 5%; in experiment [3], 0%; in experiment [4] it was 27%; in experiment [5], 50%; in experiment [6] it was 9%. Further, the “%Inh” value is 9% in [7], 6% in experiment [8], 15% in experiment [9] and 1% in [10].

As for `COC(=O)c1c(-c2ccccc2)c2cc(C)ccc2c(=O)n1Cc1ccccc1`, the “%Inh” value in experiment [1] is reported as 0%; in experiment [2], 0%; in experiment [3], 0%; in experiment [4] it was 0%; in [5], 0%; in experiment [6], 5%. For the same compound, the “%Inh” value in experiment [7] is given as 0%; in experiment [8], 0%; in experiment [9], 0%; in experiment [10], 1%.

For `Cc1nnc(-c2ccc3ncn(-c4ccc(S(C)=O)cc4)c3c2)o1` (centres unmarked), the “%Inh” value in experiment [1] was determined as 13%; in [2] it was 6%; in experiment [3] it was 0%; in [4], 0%; in [5], 0%; in [6], 0%. The “%Inh” value in [7] turned out to be 25%; in experiment [8], 7%; in [9], 0%; in experiment [10], 0%.

Values taken from PMC5540273 (PLoS ONE, 2017).
